PubChem BioAssay (NCI)
Compounds without any hit were thinned out: in the full panel of roughly 83,000, 20% have a hit.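 Results are percent growth after 48 hours of single-concentration exposure. 100 means growth as in untreated cells, lower positive values show inhibition; negative values down to -100 show cell death.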 A number with no mark means an inactive call. The source made the active and inactive calls. How the source made its calls: active means growth percent below 10; inactive means the rest.

Columns and labels:
Assay in all cases: NCI-60 one-dose screen, 48 h (100 = growth as untreated, 0 = no growth, -100 = all killed)
Conditions in all cases: 10 µM unless noted
SK-MEL-2 melanoma = system: SK-MEL-2 melanoma
EKVX NSCLC = system: EKVX NSCLC
SN12C renal = system: SN12C renal
UO-31 renal = system: UO-31 renal
TK-10 renal = system: TK-10 renal
ACHN renal = system: ACHN renal
CAKI-1 renal = system: CAKI-1 renal
A498 renal = system: A498 renal
CCRF-CEM leukemia = system: CCRF-CEM leukemia
MOLT-4 leukemia = system: MOLT-4 leukemia
SR leukemia = system: SR leukemia
RPMI-8226 leukemia = system: RPMI-8226 leukemia
OVCAR-8 ovarian = system: OVCAR-8 ovarian
OVCAR-5 ovarian = system: OVCAR-5 ovarian
OVCAR-4 ovarian = system: OVCAR-4 ovarian
SK-OV-3 ovarian = system: SK-OV-3 ovarian
IGROV1 ovarian = system: IGROV1 ovarian
OVCAR-3 ovarian = system: OVCAR-3 ovarian
HS 578T breast = system: HS 578T breast
NCI/ADR-RES ovarian = system: NCI/ADR-RES ovarian

## N#CC1=C(N)Oc2c(c(N)nn2-c2ccccc2)C1c1ccc(Cl)cc1Cl (stereo not given)
SK-MEL-2 melanoma
  growth: 101%
EKVX NSCLC
  growth: 91.2%
SN12C renal
  growth: 99.5%
UO-31 renal
  growth: 73.8%
TK-10 renal
  growth: 123%
ACHN renal
  growth: 99%
CAKI-1 renal
  growth: 90.1%
A498 renal
  growth: 90.7%
CCRF-CEM leukemia
  growth: 95.6%
MOLT-4 leukemia
  growth: 88.3%
SR leukemia
  growth: 97.3%
RPMI-8226 leukemia
  growth: 94.4%
OVCAR-8 ovarian
  growth: 96.9%
OVCAR-5 ovarian
  growth: 98.2%
OVCAR-4 ovarian
  growth: 95.7%
SK-OV-3 ovarian
  growth: 92.5%
IGROV1 ovarian
  growth: 101%
OVCAR-3 ovarian
  growth: 110%
HS 578T breast
  growth: 101%
NCI/ADR-RES ovarian
  growth: 100%

## COC(=O)[C@]12CC[C@@H](C)[C@H](C)[C@@H]1C1=CC[C@@H]3[C@@](C)(CC#N)C4=C(C[C@@]3(C)[C@]1(C)CC2)OC[C@]4(C)C=O
SK-MEL-2 melanoma
  growth: -40.2% (active)
EKVX NSCLC
  growth: -11.8% (active)
SN12C renal
  growth: 1.64% (active)
UO-31 renal
  growth: 6.25% (active)
TK-10 renal
  growth: 3.82% (active)
ACHN renal
  growth: 7.19% (active)
CAKI-1 renal
  growth: 9.24% (active)
A498 renal
  growth: -91.7% (active)
CCRF-CEM leukemia
  growth: 1.66% (active)
MOLT-4 leukemia
  growth: 2.4% (active)
SR leukemia
  growth: 2.49% (active)
RPMI-8226 leukemia
  growth: 2.46% (active)
OVCAR-8 ovarian
  growth: 5.29% (active)
OVCAR-5 ovarian
  growth: -48.3% (active)
OVCAR-4 ovarian
  growth: 10%
SK-OV-3 ovarian
  growth: 0.91% (active)
IGROV1 ovarian
  growth: 22.9%
OVCAR-3 ovarian
  growth: -59.6% (active)
HS 578T breast
  growth: -0.493% (active)
NCI/ADR-RES ovarian
  growth: -11.3% (active)

## Nc1c(C(=O)Nc2cccc3ccccc23)sc2nc3c(cc12)CCCC3
SK-MEL-2 melanoma
  growth: 51.5%
EKVX NSCLC
  growth: 66.4%
SN12C renal
  growth: 34.3%
UO-31 renal
  growth: 42%
TK-10 renal
  growth: 60.6%
ACHN renal
  growth: 44.7%
CAKI-1 renal
  growth: 44.9%
A498 renal
  growth: 0.0449% (active)
CCRF-CEM leukemia
  growth: 16.6%
MOLT-4 leukemia
  growth: 20.7%
SR leukemia
  growth: 9.22% (active)
RPMI-8226 leukemia
  growth: 28.3%
OVCAR-8 ovarian
  growth: 33.8%
OVCAR-5 ovarian
  growth: 44.7%
OVCAR-4 ovarian
  growth: 52.7%
SK-OV-3 ovarian
  growth: 36.8%
IGROV1 ovarian
  growth: 45.4%
OVCAR-3 ovarian
  growth: 2.02% (active)
HS 578T breast
  growth: 27.8%
NCI/ADR-RES ovarian
  growth: 0.722% (active)

## COc1cc2nc(Cl)nc(Nc3cccc(C(=O)/C=C/c4ccc(Br)cc4)c3)c2cc1OC
SK-MEL-2 melanoma
  growth: 92.4%
EKVX NSCLC
  growth: 81.3%
SN12C renal
  growth: 80.8%
UO-31 renal
  growth: 60.8%
TK-10 renal
  growth: 172%
ACHN renal
  growth: 78.3%
CAKI-1 renal
  growth: 72.8%
A498 renal
  growth: 85.4%
CCRF-CEM leukemia
  growth: 31.3%
MOLT-4 leukemia
  growth: 37.1%
SR leukemia
  growth: 14.7%
RPMI-8226 leukemia
  growth: -2.21% (active)
OVCAR-8 ovarian
  growth: 84.7%
OVCAR-5 ovarian
  growth: 102%
OVCAR-4 ovarian
  growth: 93%
SK-OV-3 ovarian
  growth: 96.7%
IGROV1 ovarian
  growth: 86.8%
OVCAR-3 ovarian
  growth: 88.6%
HS 578T breast
  growth: 98.4%
NCI/ADR-RES ovarian
  growth: 92.2%

## CC(=O)Nc1cc(F)cc(C(F)(F)F)c1Cl
SK-MEL-2 melanoma
  growth: 105%
EKVX NSCLC
  growth: 98%
SN12C renal
  growth: 105%
UO-31 renal
  growth: 92.8%
TK-10 renal
  growth: 104%
ACHN renal
  growth: 99.3%
CAKI-1 renal
  growth: 91.5%
A498 renal
  growth: 100%
CCRF-CEM leukemia
  growth: 102%
MOLT-4 leukemia
  growth: 105%
SR leukemia
  growth: 101%
RPMI-8226 leukemia
  growth: 105%
OVCAR-8 ovarian
  growth: 105%
OVCAR-5 ovarian
  growth: 96.2%
OVCAR-4 ovarian
  growth: 98.1%
SK-OV-3 ovarian
  growth: 106%
IGROV1 ovarian
  growth: 100%
OVCAR-3 ovarian
  growth: 104%
HS 578T breast
  growth: 88.2%
NCI/ADR-RES ovarian
  growth: 96.1%

## Cc1cc2nc3c4cc(Cl)ccc4n(CCN(C)C)c3nc2cc1C
SK-MEL-2 melanoma
  growth: 43.6%
EKVX NSCLC
  growth: 20.4%
SN12C renal
  growth: 17.7%
UO-31 renal
  growth: -45% (active)
TK-10 renal
  growth: 19.4%
ACHN renal
  growth: -10% (active)
CAKI-1 renal
  growth: -7.17% (active)
A498 renal
  growth: 73.9%
CCRF-CEM leukemia
  growth: 24.6%
MOLT-4 leukemia
  growth: 2.26% (active)
SR leukemia
  growth: 5.12% (active)
RPMI-8226 leukemia
  growth: -11.5% (active)
OVCAR-8 ovarian
  growth: 19.1%
OVCAR-5 ovarian
  growth: 21.8%
OVCAR-4 ovarian
  growth: 27.1%
SK-OV-3 ovarian
  growth: 31.1%
IGROV1 ovarian
  growth: 4.29% (active)
OVCAR-3 ovarian
  growth: 32.9%
HS 578T breast
  growth: 45.5%
NCI/ADR-RES ovarian
  growth: 13.6%

## Nc1c2c(nc3ccc(Cl)cc13)CC(c1ccccc1)CC2=O (stereo not given)
SK-MEL-2 melanoma
  growth: 59%
EKVX NSCLC
  growth: 40.3%
SN12C renal
  growth: 61.3%
UO-31 renal
  growth: 57.8%
TK-10 renal
  growth: 79.6%
ACHN renal
  growth: 47.9%
CAKI-1 renal
  growth: 44.5%
A498 renal
  growth: 49.3%
CCRF-CEM leukemia
  growth: 43.9%
MOLT-4 leukemia
  growth: 51%
SR leukemia
  growth: 14.3%
RPMI-8226 leukemia
  growth: 25.8%
OVCAR-8 ovarian
  growth: 72.1%
OVCAR-5 ovarian
  growth: 73.2%
OVCAR-4 ovarian
  growth: 89.2%
SK-OV-3 ovarian
  growth: 76.9%
IGROV1 ovarian
  growth: 38.3%
OVCAR-3 ovarian
  growth: 20.6%
HS 578T breast
  growth: 73.5%
NCI/ADR-RES ovarian
  growth: 22.5%

## N#CCCCCCn1c2ccccc2c2c3c(c4c5ccccc5n(CCCCCC#N)c4c21)C(=O)N(O)C3=O
SK-MEL-2 melanoma
  growth: 85%
EKVX NSCLC
  growth: 95%
SN12C renal
  growth: 79.8%
UO-31 renal
  growth: 58.2%
TK-10 renal
  growth: 95.3%
ACHN renal
  growth: 83.8%
CAKI-1 renal
  growth: 0.852% (active)
A498 renal
  growth: 107%
CCRF-CEM leukemia
  growth: 74.5%
MOLT-4 leukemia
  growth: 73.8%
SR leukemia
  growth: 42.9%
RPMI-8226 leukemia
  growth: 37.7%
OVCAR-8 ovarian
  growth: 69.4%
OVCAR-5 ovarian
  growth: 109%
OVCAR-4 ovarian
  growth: 93.4%
SK-OV-3 ovarian
  growth: 71.2%
IGROV1 ovarian
  growth: 75.2%
OVCAR-3 ovarian
  growth: 96.1%
HS 578T breast
  growth: 92.7%
NCI/ADR-RES ovarian
  growth: 85.9%
